Source: PubChem
The list is not random: actives were taken first. Their share in the collection is about 3.3%.
TLR9-MyD88 inh = inhibitors of human TLR9-MyD88 binding. inhibition, % at 4.98 µM. 340,000 tested, 0.21% active. CHO BLA complementation TLR9-MyD88, CCF4 FRET ratio. AID 504734;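 active = inhibition above the mean over all tested compounds plus 3 SD, cut at about 21% in these data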
NOD2-RIPK2 inh = inhibitors of human NOD2-RIPK2 interaction; O43353; CHO BLA complementation NOD2-RIPK2, CCF4 ratio; inhibition, % at 4.98 µM; 360,000 tested, 0.38% active; in the data active = inhibition above about 21%
TLR4-MyD88 BLA = inhibitors of human TLR4-MyD88 binding; O00206+Q99836; HeLa CL3-4 TLR4/MyD88 BLA complementation, FRET ratio; inhibition, % at 8.4 µM; 200,000 tested, 0.18% active; AID 861; in the data active = inhibition above about 25%
Target sequence (O00206 whole entry, looked up): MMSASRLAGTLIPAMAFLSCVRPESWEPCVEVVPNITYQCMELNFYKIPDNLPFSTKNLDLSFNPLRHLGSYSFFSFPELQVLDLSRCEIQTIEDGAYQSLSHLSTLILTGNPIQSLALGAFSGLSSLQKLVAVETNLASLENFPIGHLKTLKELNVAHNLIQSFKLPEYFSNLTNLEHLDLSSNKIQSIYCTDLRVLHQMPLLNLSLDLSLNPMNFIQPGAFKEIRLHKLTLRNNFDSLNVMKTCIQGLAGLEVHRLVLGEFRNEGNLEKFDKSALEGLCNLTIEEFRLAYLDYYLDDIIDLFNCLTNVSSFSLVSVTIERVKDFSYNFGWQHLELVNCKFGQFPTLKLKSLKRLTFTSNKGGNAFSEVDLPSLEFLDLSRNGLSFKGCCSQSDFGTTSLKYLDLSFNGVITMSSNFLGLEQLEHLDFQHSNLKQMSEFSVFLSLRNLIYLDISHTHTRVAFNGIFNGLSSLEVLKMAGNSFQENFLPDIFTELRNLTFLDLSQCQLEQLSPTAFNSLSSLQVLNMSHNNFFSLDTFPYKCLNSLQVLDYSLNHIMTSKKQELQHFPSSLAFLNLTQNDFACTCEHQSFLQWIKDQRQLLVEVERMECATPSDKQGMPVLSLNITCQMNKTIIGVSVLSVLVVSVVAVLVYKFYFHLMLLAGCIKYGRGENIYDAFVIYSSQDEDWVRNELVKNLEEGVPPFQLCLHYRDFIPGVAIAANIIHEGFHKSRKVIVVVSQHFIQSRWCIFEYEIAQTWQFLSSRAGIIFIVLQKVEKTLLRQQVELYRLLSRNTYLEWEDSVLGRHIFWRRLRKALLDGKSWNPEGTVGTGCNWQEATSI
Target sequence (Q99836 whole entry, looked up): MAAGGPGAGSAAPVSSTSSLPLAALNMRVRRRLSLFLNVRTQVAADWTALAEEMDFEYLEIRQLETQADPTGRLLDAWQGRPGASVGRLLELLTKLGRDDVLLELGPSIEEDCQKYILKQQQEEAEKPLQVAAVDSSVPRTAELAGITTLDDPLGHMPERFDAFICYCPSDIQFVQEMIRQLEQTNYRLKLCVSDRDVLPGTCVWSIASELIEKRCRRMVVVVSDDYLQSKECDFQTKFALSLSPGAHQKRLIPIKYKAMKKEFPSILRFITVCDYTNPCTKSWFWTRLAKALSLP
PRMT1 FP inh = blocks human protein arginine methyltransferase 1. recombinant PRMT1, activity-based probe fluorescence polarization. inhibition, % at 2.79 µM. 370,000 tested, 1.3% active;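 active = inhibition above about 21% made by adding two undisclosed values, limit read from the data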
rCAG binder = molecules binding r(CAG) RNA repeats; r(CAG) RNA repeat, TO-PRO-1 dye displacement fluorescence; inhibition, % at 3 µM; 370,000 tested, 1.3% active; AID 651821;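 active = inhibition above the plate cutoff, the mean of all test compounds on that plate plus 3 SD, cut at about 35% in these data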;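 note: higher means more dye released from RNA so lower well fluorescence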
ABHD5-PLIN5 inh = inhibitors of human ABHD5-perilipin-5 interaction; Q00G26+Q8WTS1; Split G. princeps luciferase complementation, luminescence, 4 h; inhibition, % at 4 µM; 360,000 tested, 0.78% active; AID 602281;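 active = inhibition above the mean inhibition across every tested compound plus 3 SD, cut at about 22% in these data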
Numbers stand for hits.

How did CC[n+]1c(/C=C(\C)OC)sc2ccccc21 do in these assays?
TLR9-MyD88 inh: inactive; NOD2-RIPK2 inh: inactive; TLR4-MyD88 BLA: inactive; PRMT1 FP inh: 23; rCAG binder: inactive; ABHD5-PLIN5 inh: inactive

What do the screens show for `Cc1cc(=O)oc2c3c(cc(OCC(=O)N[C@@H](Cc4ccccc4)C(=O)O)c12)OC(C)(C)CC3`?
TLR9-MyD88 inh: inactive; NOD2-RIPK2 inh: inactive; PRMT1 FP inh: inactive; rCAG binder: inactive; ABHD5-PLIN5 inh: inactive

Results for CCC(C)(C)n1nnnc1C(c1cc2cc(C)ccc2[nH]c1=O)N1CCCc2ccccc21 (configuration not stated) ?
TLR9-MyD88 inh: inactive; NOD2-RIPK2 inh: inactive; TLR4-MyD88 BLA: inactive; PRMT1 FP inh: 30; rCAG binder: inactive; ABHD5-PLIN5 inh: inactive

What do the screens show for `CCCCOCCCNC(=O)C[C@@H]1C(=O)N(CCc2ccc(Cl)cc2)C2=CCCC[C@]21C(=O)OCC`?
PRMT1 FP inh: inactive; rCAG binder: inactive

What do the screens show for `CCCc1cc(=O)[nH]c(SCC(=O)c2ccc(S(=O)(=O)N3CCCC3)cc2)n1`?
TLR9-MyD88 inh: inactive; NOD2-RIPK2 inh: inactive; TLR4-MyD88 BLA: inactive; PRMT1 FP inh: 22; rCAG binder: inactive; ABHD5-PLIN5 inh: inactive

Results for C[C@]12C(=O)N(c3ccc(Br)cc3)C(=O)N1[C@H]1c3ccccc3OC[C@@H]1[C@H]2c1ccccc1 ?
TLR9-MyD88 inh: inactive; NOD2-RIPK2 inh: inactive; PRMT1 FP inh: inactive; rCAG binder: inactive; ABHD5-PLIN5 inh: inactive

What do the screens show for `O=C(/C=C1\NC2(CCCC2)Cc2ccccc21)N1CCOCC1`?
TLR9-MyD88 inh: inactive; NOD2-RIPK2 inh: inactive; TLR4-MyD88 BLA: inactive; PRMT1 FP inh: 27; rCAG binder: inactive; ABHD5-PLIN5 inh: inactive

What do the screens show for `O=C(Nc1ccc(S(=O)(=O)Nc2ncccn2)cc1)c1ccc2ncsc2c1`?
TLR9-MyD88 inh: inactive; NOD2-RIPK2 inh: inactive; PRMT1 FP inh: 24; rCAG binder: inactive; ABHD5-PLIN5 inh: inactive

How did N=c1c(S(=O)(=O)c2ccc(Br)cc2)cc2c(=O)n3ccccc3nc2n1Cc1ccco1 do in these assays?
TLR9-MyD88 inh: inactive; NOD2-RIPK2 inh: inactive; PRMT1 FP inh: inactive; rCAG binder: inactive; ABHD5-PLIN5 inh: 34

How did C=Cc1ncc(OC)c2c1[nH]c1ccccc12 do in these assays?
TLR9-MyD88 inh: inactive; NOD2-RIPK2 inh: inactive; ABHD5-PLIN5 inh: 24

How did C[C@@H](c1ccccc1)N1C[C@H](COCc2ccccc2)Oc2cc(N3CC[C@@H](O)C3)ccc2S1(=O)=O do in these assays?
NOD2-RIPK2 inh: inactive; PRMT1 FP inh: inactive; rCAG binder: inactive; ABHD5-PLIN5 inh: inactive

What do the screens show for `CCN(CC)CCN(C(=O)c1ccc2c(c1)CCCC2)c1nc2c(C)cccc2s1`?
TLR9-MyD88 inh: inactive; NOD2-RIPK2 inh: inactive; PRMT1 FP inh: inactive; rCAG binder: inactive; ABHD5-PLIN5 inh: inactive

What do the screens show for `COc1ccc2nc(NC(=O)Nc3ccccc3)sc2c1`?
TLR9-MyD88 inh: inactive; NOD2-RIPK2 inh: inactive; TLR4-MyD88 BLA: inactive; PRMT1 FP inh: inactive; rCAG binder: 43; ABHD5-PLIN5 inh: inactive

What do the screens show for `S=c1[nH]nc(-c2cc(-c3ccccc3)n[nH]2)n1/N=C/C(Br)=C/c1ccccc1`?
NOD2-RIPK2 inh: inactive; PRMT1 FP inh: inactive; rCAG binder: inactive; ABHD5-PLIN5 inh: 26

How did Cc1cccc(N2C(=O)CC(Sc3nc(C)c4c(n3)CCCC4)C2=O)c1 (configuration not stated) do in these assays?
TLR9-MyD88 inh: inactive; NOD2-RIPK2 inh: inactive; TLR4-MyD88 BLA: inactive; PRMT1 FP inh: inactive; rCAG binder: inactive; ABHD5-PLIN5 inh: inactive

How did O=C(CCCN1C(=O)/C(=C\c2ccccc2)SC1=S)Nc1cccc(C(=O)O)c1 do in these assays?
TLR9-MyD88 inh: inactive; NOD2-RIPK2 inh: inactive; PRMT1 FP inh: inactive; rCAG binder: 66; ABHD5-PLIN5 inh: inactive

Results for COc1ccc(C(NC(=O)/C=C\c2ccco2)c2ccc(OC)c(OC)c2)cc1 (configuration not stated) ?
TLR9-MyD88 inh: inactive; NOD2-RIPK2 inh: inactive; TLR4-MyD88 BLA: inactive; PRMT1 FP inh: inactive; rCAG binder: inactive; ABHD5-PLIN5 inh: 22

What do the screens show for `O=C(CNC(=O)c1ccco1)OCc1ccccc1F`?
TLR9-MyD88 inh: inactive; NOD2-RIPK2 inh: inactive; PRMT1 FP inh: inactive; rCAG binder: inactive; ABHD5-PLIN5 inh: inactive

What do the screens show for `CC(=O)NC1=NN(C(C)=O)C2(S1)C(=O)N(CC(C)C)c1ccc(C)cc12` (configuration not stated)?
TLR9-MyD88 inh: inactive; NOD2-RIPK2 inh: inactive; PRMT1 FP inh: inactive; rCAG binder: inactive; ABHD5-PLIN5 inh: inactive

What do the screens show for `CCc1nnc(NS(=O)(=O)c2ccc(NC(=O)c3ccco3)cc2)s1`?
TLR9-MyD88 inh: inactive; NOD2-RIPK2 inh: inactive; TLR4-MyD88 BLA: inactive; PRMT1 FP inh: inactive; rCAG binder: inactive; ABHD5-PLIN5 inh: inactive

Results for Cn1cccc1C(=O)N1CCN(S(=O)(=O)c2ccc(Cl)s2)CC1 ?
PRMT1 FP inh: inactive; rCAG binder: inactive

What do the screens show for `O=C(Cc1c[nH]c2ccccc12)Nc1ccc(Nc2cccnc2)c(-c2ccc(Cl)c(Cl)c2)c1`?
PRMT1 FP inh: inactive; rCAG binder: inactive

Results for O=[N+]([O-])c1cc(S(=O)(=O)Nc2ccccc2)ccc1Nc1ccccc1 ?
TLR9-MyD88 inh: inactive; NOD2-RIPK2 inh: inactive; PRMT1 FP inh: inactive; rCAG binder: inactive; ABHD5-PLIN5 inh: inactive

How did Cc1occc1-c1nnc(SCC(=O)NCc2ccco2)n1CC(C)C do in these assays?
TLR9-MyD88 inh: inactive; NOD2-RIPK2 inh: inactive; TLR4-MyD88 BLA: inactive; PRMT1 FP inh: inactive; rCAG binder: inactive; ABHD5-PLIN5 inh: 23

How did COc1ccccc1NC(=O)CSC1=NC(=O)C(Cc2ccccc2)C(=O)N1 (configuration not stated) do in these assays?
TLR9-MyD88 inh: inactive; NOD2-RIPK2 inh: inactive; PRMT1 FP inh: inactive; rCAG binder: inactive; ABHD5-PLIN5 inh: inactive

Results for COC(=O)Oc1nsnc1N1CCOCC1 ?
TLR9-MyD88 inh: inactive; NOD2-RIPK2 inh: inactive; TLR4-MyD88 BLA: inactive; PRMT1 FP inh: 81; rCAG binder: inactive; ABHD5-PLIN5 inh: inactive

What do the screens show for `O=C(N/N=C\C=C\c1ccc2c(c1)OCO2)c1ccc(F)cc1`?
TLR9-MyD88 inh: inactive; NOD2-RIPK2 inh: inactive; TLR4-MyD88 BLA: inactive; PRMT1 FP inh: inactive; rCAG binder: inactive; ABHD5-PLIN5 inh: inactive

What do the screens show for `O=C(N/N=C/c1c[nH]c2ccc(Br)cc12)c1ccn(Cc2ccc(Cl)cc2)n1`?
TLR9-MyD88 inh: inactive; NOD2-RIPK2 inh: inactive; TLR4-MyD88 BLA: inactive; PRMT1 FP inh: inactive; rCAG binder: inactive; ABHD5-PLIN5 inh: inactive

What do the screens show for `CCC(=O)N(Cc1ccco1)c1nc(C(=O)Nc2ccc(Cl)cc2)c(C)s1`?
TLR9-MyD88 inh: inactive; NOD2-RIPK2 inh: inactive; TLR4-MyD88 BLA: inactive; PRMT1 FP inh: 21; rCAG binder: inactive; ABHD5-PLIN5 inh: inactive

Results for COc1ccc(OC)c(/C=N/NC(=O)CCc2ccc(O)c(O)c2)c1 ?
TLR9-MyD88 inh: inactive; NOD2-RIPK2 inh: inactive; TLR4-MyD88 BLA: inactive; PRMT1 FP inh: 48; rCAG binder: inactive; ABHD5-PLIN5 inh: inactive

What do the screens show for `COC(=O)CC1OCC=C2CN3CCC45C6=CC(=O)C(=O)C([N+](=O)[O-])=C6NC4C1C2CC35` (configuration not stated)?
NOD2-RIPK2 inh: inactive; PRMT1 FP inh: 30; rCAG binder: inactive; ABHD5-PLIN5 inh: inactive

How did O=C(C[C@H]1C[C@H](C(=O)N2CCCCC2)[C@@]2(CCc3ccccc3)c3[nH]c4cc(-c5ccco5)ccc4c3CCN2C1=O)NCCN1CCOCC1 do in these assays?
TLR9-MyD88 inh: inactive; NOD2-RIPK2 inh: inactive; PRMT1 FP inh: inactive; rCAG binder: inactive; ABHD5-PLIN5 inh: inactive
